Assay results taken from PubChem BioAssay (NCI).
Compounds without any hit were thinned out: in the full panel of roughly 83,000, 20% have a hit.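 Step 1: grow cells in 96-well plates. Step 2: add test compound at a single concentration. Step 3: incubate 48 h. Step 4: record percent growth.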 Calls of active or inactive are those of the source.

The molecules below were run on U251 CNS (assay: NCI-60 one-dose screen, 48 h (100 = growth as untreated, 0 = no growth, -100 = all killed)). Details: 10 µM unless noted.
Description: Growth inhibition of the U251 human tumor cell line is measured as a screen for anti-cancer activity. Cells are grown in 96 well plates and exposed to the test compound for 48 hours. Compounds are tested at a single concentration, which is 10^-5 M for most compounds. The reported endpoint is percent growth (GI% or GIPRCNT), where numbers from 0 - 100% represent growth inhibition, and numbers from -100% - 0 represent cell death. For example, a value of 40 represents 60% growth inhibition. A value of 0 means no net growth occurred over the course of the experiment. A value of -40 indicates 40% of cells at the beginning of the experiment died by the end of the experiment. A value of -100 means all cells are dead at the end of the experiment.
NCI-60 Human Tumor Cell Lines Screen was performed using the standard one-dose NCI protocol, which is described in more detail at https://dtp.cancer.gov/discovery_development/nci-60/default.htm.
Compounds with GIPRCNT values below 10 were considered active. Activity score was based on GIPRCNT using the following formula: […]
Score is 0 for GIPRCNT values of 100 or above, 50 for GIPRCNT values of 0, and 100 for GIPRCNT values of -100.
In the case of `S=C(Nc1ccccc1)Nc1ccc(OCc2nc3ccccc3[nH]2)cc1`, the growth is reported as 34.5% (inactive).
For `CC(C)c1sc(NC(=O)c2cc(NC(=O)c3cc(NC(=O)c4nccn4C)cn3C)cn2C)nc1C(=O)NCCCN(C)C`, the growth was 30.2% (inactive).
For `CC1=C(C(=O)c2ccccc2)C(c2cccc3ccccc23)n2c(nc3ccccc32)N1` (stereo not given), the growth was 17% (inactive).
For `C#C[C@]1(O)CC[C@H]2[C@@H]3CC=C4c5sc(-c6ccc([N+](=O)[O-])cc6)nc5CC[C@]4(C)[C@H]3CC[C@@]21C`, the growth was 0.123% (active).
For `O=C1/C(=C/C2=Cc3ccccc3OC2)SC(=S)N1c1ccccc1F`, the growth was 102% (inactive).
For `Cc1ccc2c(N)c(C(=O)Nc3ccc(OC(F)(F)F)cc3)sc2n1`, the growth was 84.6% (inactive).
In the case of `COc1cc(/C=C/C(=O)c2ccccc2)ccc1Oc1nc(Nc2ccc(F)cc2)nc(N(C)C)n1`, the growth is reported as 5.24% (active).
`COc1cc2c(c(OC)c1OC)C(=O)CC(c1cccc(NC(=O)c3cc(NC(=O)[C@H](C)N)ccc3Cl)c1)O2` (stereo not given in full) was tested, and the growth was 20.9% (inactive).
`CC1CN(c2oc(-c3ccc([N+](=O)[O-])cc3)nc2C#N)CC(C)O1` (stereo not given) was tested, and the growth was 104% (inactive).
In the case of `COC(=O)/C=C/c1cccc2c1C(=O)NC(C)(c1cc3ccccc3oc1=O)N2` (stereo not given), the growth is reported as 57.9% (inactive).
`O=C(O)c1ccc(-c2ccc(/C=N/NC(=O)c3[nH]c4ccc(Br)cc4c3-c3ccccc3)o2)cc1` was tested, and the growth was 1.17% (active).
For `CSc1ccc(NC(=O)c2ccc3nn(/C(C#N)=C/c4ccccn4)nc3c2)cc1`, the growth was -79.9% (active).
In the case of `COc1ccc(/C=C/c2nc3ccccc3c(=O)n2CC(=O)Nc2ccc(OC)cc2)cc1`, the growth is reported as 25.6% (inactive).
For `COc1ccc(C2=NN(c3ccccc3)C(c3ccc(OC)c(OCc4ccccc4)c3)C2)cc1OC` (stereo not given), the growth was 92.4% (inactive).
For `O=C(/C=C/c1cccc(OCc2ccccc2)c1)c1nc2ccccc2[nH]1`, the growth was -65.8% (active).
In the case of `O=C(COc1ccc(NC(=O)Nc2ccccc2)cc1)N=Nc1c(O)[nH]c2ccc([N+](=O)[O-])cc12`, the growth is reported as -72.8% (active).
For `O=C(/C=C/Nc1ccc2oc(=O)ccc2c1)c1cc2cc(Br)ccc2oc1=O`, the growth was 102% (inactive).
With `C=C1CC[C@@H]2[C@]3(C)COC(c4cn(-c5ccccc5)nc4-c4cccc([N+](=O)[O-])c4)O[C@@H]3CC[C@@]2(C)[C@@H]1C/C=C1/C(=O)OC[C@H]1O` (stereo not given in full) the growth was -73.9% (active).
With `CC(/C=C1\SC(=S)N(CCCC(=O)NC(CC(C)C)C(=O)O)C1=O)=C\c1ccccc1` (stereo not given) the growth was 79.6% (inactive).
`N/C(=N\c1nc2ccccc2s1)NC(=O)Nc1ccc(Cl)cc1Cl` was tested, and the growth was -97.9% (active).
In the case of `N#Cc1c(-c2ccc(Cl)cc2)nc2n[nH]c(-c3ccc(Cl)cc3)c2c1-c1cccs1`, the growth is reported as 58.6% (inactive).
With `C=C1CC[C@@H]2[C@]3(C)COC(c4cn[nH]c4-c4ccc(OC)cc4)O[C@@H]3CC[C@@]2(C)[C@@H]1C/C=C1/C(=O)OCC1O` (stereo not given in full) the growth was -76% (active).
In the case of `O=C(/C=C/c1ccc(O)c(O)c1)NC1CCOC1O` (stereo not given), the growth is reported as 95.4% (inactive).
In the case of `N#Cc1c(-c2ccccc2Cl)cc(-c2c[nH]c3ccccc23)[nH]c1=O`, the growth is reported as 67% (inactive).
`C/C(=N\N=C\c1cc([N+](=O)[O-])ccc1Cl)c1ccc2c(c1)Nc1ccccc1S2` was tested, and the growth was 7.09% (active).
In the case of `N#Cc1c(-c2cccc(Cl)c2Cl)cc(-c2c[nH]c3ccccc23)[nH]c1=O`, the growth is reported as 68.9% (inactive).
In the case of `O=c1[nH]c2ccc(Cl)cc2cc1CSc1nccc(-c2ccc(Cl)cc2)n1`, the growth is reported as 47.4% (inactive).
With `CCCSc1nc(NCCc2c[nH]c3ccccc23)c(C#N)c(-c2ccccc2)n1` the growth was 44.6% (inactive).
For `O=C(c1ccccc1)c1ccc2nc(-c3cccc(Cl)c3)[nH]c2c1`, the growth was 96.5% (inactive).
For `CC(=O)c1c(N)c(C#N)cn1-c1ccc(Cl)cc1Cl`, the growth was 98% (inactive).
For `CC(C)CSc1nc(NCCc2c[nH]c3ccccc23)c(C#N)c(-c2ccc(Cl)cc2)n1`, the growth was 23.8% (inactive).
With `Nc1cc2ccccc2c(=O)n1NC(=O)c1ccc(I)cc1` the growth was 97.4% (inactive).
With `Cn1cc(-c2nnc(N)nc2-c2c[nH]c3ccccc23)c2cccnc21` the growth was 41.6% (inactive).
For `COc1ccc(C(=O)/C=C/c2ccccc2Cl)cc1S(N)(=O)=O`, the growth was 109% (inactive).
With `CC(C)CSc1nc(NCCc2c[nH]c3ccccc23)c(C#N)c(-c2ccccc2)n1` the growth was 33.5% (inactive).
In the case of `N/N=C(\N)c1c(N)nc(=S)[nH]c1-c1ccc(Cl)cc1Cl`, the growth is reported as 104% (inactive).
With `CN(C)CCn1c2ccccc2c2nc3cc4ccccc4cc3nc21` the growth was -69.3% (active).
`CCOC(=O)c1ccc(Nc2nc(NN)nc(-c3ccc(F)cc3)c2C#N)cc1` was tested, and the growth was 115% (inactive).
In the case of `CSc1ccc(C(=O)Nc2ccc3nn(/C(C#N)=C/c4ccccn4)nc3c2)cc1`, the growth is reported as -84.1% (active).
`COc1ccc(-c2c(Nn3cnnn3)no[n+]2[O-])cc1` was tested, and the growth was 55.4% (inactive).
